From PubChem BioAssay (NCATS) come the findings set out here.

Several values for one entry are separate records, joined by “and”; a condition that tells them apart may be missing. Equal values may be shown once. Records with an inconclusive call do not appear. A structure can be active in one record and inactive in another. Activity calls are given as the source filed them. Unless noted, the call rests on the fitted dose curve.

Chain of Cytochrome P450 1A2 (Homo sapiens) (P05177 whole entry, looked up): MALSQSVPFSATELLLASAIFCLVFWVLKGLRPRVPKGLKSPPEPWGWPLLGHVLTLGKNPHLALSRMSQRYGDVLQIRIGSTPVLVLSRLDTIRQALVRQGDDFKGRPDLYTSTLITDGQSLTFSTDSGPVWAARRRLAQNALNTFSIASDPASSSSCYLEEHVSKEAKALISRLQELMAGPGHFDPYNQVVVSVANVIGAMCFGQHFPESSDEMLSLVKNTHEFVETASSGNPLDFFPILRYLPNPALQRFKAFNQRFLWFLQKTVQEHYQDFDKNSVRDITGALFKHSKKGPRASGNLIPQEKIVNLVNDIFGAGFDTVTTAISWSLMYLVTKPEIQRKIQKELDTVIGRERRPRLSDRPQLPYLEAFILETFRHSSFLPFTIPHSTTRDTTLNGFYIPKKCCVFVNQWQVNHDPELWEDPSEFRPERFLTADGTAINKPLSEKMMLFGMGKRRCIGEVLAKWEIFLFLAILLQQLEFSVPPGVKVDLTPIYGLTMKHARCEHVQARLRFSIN

Tested on in the first experiment: not listed separately
Nature of the experiment: AP1 Signaling Pathway (AID 357; active means well fitted curve in either direction with a large enough effect, not every such curve was filed as active;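 further: ME-180 reporter cells stimulated with EGF at its EC50 level; on the % scale 0 is the no-effect control and ±100 the full control effect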). As to conditions: ME-180 AP-1-bla reporter, EGF-induced, beta-lactamase ratio, 5 h; at 17.2 µM (top of the series). The gist of the method:
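A ratiometric CCF4 readout (405 nm excitation; 460 and 530 nm emission) quantified AP-1-driven beta-lactamase in ME-180 cells after 5 h with compound and EC50 EGF; AC50 values were derived for activators and inhibitors.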
Take `CC1(C)OC(=O)NC1=O`: the activity change, negative = inhibition is 5.67% (inactive).

For `Nc1ccc(S(=O)(=O)Nc2ccc(Cl)nn2)cc1`, the activity change, negative = inhibition is 7.06% (inactive). As to `NS(=O)(=O)c1cc2c(cc1C(F)(F)F)NC(Cc1ccccc1)NS2(=O)=O` (stereo unspecified), the activity change, negative = inhibition was -11.1% (inactive). Same read-out and setting: for `C[C@]12CC[C@@H]3c4ccc(O)cc4CC[C@H]3[C@@H]1CCC2=O` the value was -1.97% (inactive).

Regarding `COc1ccc2c(c1)C(=O)N(CCc1ccc(S(=O)(=O)NC(=O)NC3CCCCC3)cc1)C(=O)C2(C)C`, the activity change, negative = inhibition is 12.1% (inactive).

Regarding `CC(=O)c1ccc2c(c1)N(CCCN(C)C)c1ccccc1S2`, the activity change, negative = inhibition was 24.3% (inactive). The same measure, in the same setting: as for `Cc1cc(CC(=O)O)n(C)c1C(=O)c1ccc(Cl)cc1`, the figure is 2.5% (inactive); as for `CNCCCC1c2ccccc2C=Cc2ccccc21`, -3.44% (inactive) and 2.28% (inactive).

On to `Cc1cc2c(cc1S(N)(=O)=O)S(=O)(=O)CCC2`, for which the activity change, negative = inhibition is 4.34% (inactive). `Nc1ccc(S(=O)(=O)Nc2nccs2)cc1`: the activity change, negative = inhibition was -3.49% (inactive).

Consider `CCCCOC(=O)c1ccc(O)cc1`, for which the activity change, negative = inhibition was -21.4% (inactive). With `CCOc1ccc2ccccc2c1C(=O)N[C@@H]1C(=O)N2[C@@H]1SC(C)(C)[C@@H]2C(=O)O`, the activity change, negative = inhibition is 0.437% (inactive). Turning to `C[C@H](N)[C@H](O)c1cccc(O)c1`, the activity change, negative = inhibition was 2.95% (inactive). For `NS(=O)(=O)c1cc2c(cc1Cl)NC(CSCc1ccccc1)=NS2(=O)=O`, the activity change, negative = inhibition is -6.04% (inactive) and -5.71% (inactive). On to `C[C@]12C[C@H](O)[C@H]3[C@@H](CCC4=CC(=O)CC[C@@]43C)[C@@H]1CC[C@@H]2C(=O)CO`, for which the activity change, negative = inhibition is 0.397% (inactive). Regarding `COC(=O)C1=C(C)NC(C)=C(C(=O)OC)C1c1ccccc1[N+](=O)[O-]`, the activity change, negative = inhibition was -27.7% (inactive).

Staying with this experiment, now noted: ME-180 (cervical carcinoma) AP-1-bla reporter, EGF-induced, beta-lactamase ratio, 5 h; at 38 µM (top of the series).
Consider `NC1CCN(c2cccc(Cl)n2)CC1`, for which the activity change, negative = inhibition is 2.98% (inactive). As for `CC(C)C(=O)c1c(C(C)C)nn2ccccc12`, the activity change, negative = inhibition was -2.6% (inactive). As to `CCCn1cnc2c1c(=O)n(CCCCC(C)=O)c(=O)n2C`, the activity change, negative = inhibition is -2.42% (inactive). As to `NC(N)=NCCC[C@H](N)C(=O)O`, the activity change, negative = inhibition is -0.498% (inactive).

In a further experiment the target is Cytochrome P450 1A2 (Homo sapiens) (UniProt P05177). Nature of the experiment: p450-cyp1a2 (AID 410). Further: potency means the concentration at half of the fitted maximal effect.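 On activity change, negative = inhibition: -100% = full effect of reference inhibitor.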 The following applies: recombinant CYP1A2, luciferin-ME demethylation, luminescence; series mostly up to 25.6 µM; activity change, negative = inhibition: at the top concentration. The gist of the method:
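20nM CYP1A2, 100uM Luciferin-ME (=Km), 100mM KPO4; cpd 10 min RT; +NADPH regen, 60 min RT; stop/detect 20 min; luminescence. Normalized to furafylline 57 uM = full inhibition.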
Take `CC1(C)OC(=O)NC1=O`: the “activity change, negative = inhibition” value is -5.1% (inactive). On the same count and under the same terms, as for `Nc1ccc(S(=O)(=O)Nc2ccc(Cl)nn2)cc1`, the figure is -7.1% (inactive); as for `COc1ccc2c(c1)C(=O)N(CCc1ccc(S(=O)(=O)NC(=O)NC3CCCCC3)cc1)C(=O)C2(C)C`, -0.7% (inactive). For `CC(=O)c1ccc2c(c1)N(CCCN(C)C)c1ccccc1S2`, the Potency was 1.58 µM (active). For `NC1CCN(c2cccc(Cl)n2)CC1`, the Potency is 20 µM (active) and 15.8 µM (active). Still for that read-out and setting: as for `CN(C)CCC=C1c2ccccc2CCc2ccccc21`, the figure is 15.8 µM (active). On to `CNCCCC1c2ccccc2C=Cc2ccccc21`, for which the Potency result is “inactive”. Regarding `Cc1cc2c(cc1S(N)(=O)=O)S(=O)(=O)CCC2`, the “activity change, negative = inhibition” value is -16.8% (inactive). Regarding `Nc1ccc(S(=O)(=O)Nc2nccs2)cc1`, the “activity change, negative = inhibition” value is -1.6% (inactive). In the case of `CCCCOC(=O)c1ccc(O)cc1`, the Potency was 0.0794 µM (active). The same measure, in the same setting: for `CC(C)C(=O)c1c(C(C)C)nn2ccccc12` the value was 1.26 µM (active) and 631 nM (active); for `CN(C)CCCN1c2ccccc2CCc2ccccc21`, “inactive”. Take `CCOc1ccc2ccccc2c1C(=O)N[C@@H]1C(=O)N2[C@@H]1SC(C)(C)[C@@H]2C(=O)O`: the “activity change, negative = inhibition” value was -7% (inactive).

Consider `O=c1cc(CO)occ1O`, for which the “activity change, negative = inhibition” value is -0.5% [at 57 µM] (inactive). As to `CCCn1cnc2c1c(=O)n(CCCCC(C)=O)c(=O)n2C`, the Potency was 12.6 µM (active). For `NS(=O)(=O)c1cc2c(cc1Cl)NC(CSCc1ccccc1)=NS2(=O)=O`, the “activity change, negative = inhibition” value was -0.4% (inactive). As to `NC(N)=NCCC[C@H](N)C(=O)O`, the Potency result was “inactive and 31.6 µM (active)”.

Tested on in the next experiment: not listed separately
Nature of the experiment: Cell Viability - BJ (AID 421).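 Further: potency means the concentration at half of the fitted maximal effect; cells exposed to compound for 40 hours at 37 °C before readout.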 The following applies: BJ fibroblast viability, qHTS. The gist of the method:
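Cytotoxicity in human BJ foreskin fibroblasts is scored as loss of cellular ATP after a 40-hour exposure, measured by luciferase luminescence. Controls are DMSO and 100 uM tamoxifen.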
A general note: qHTS replaces the single test concentration by a dilution series.
On to `Cc1cc2nc3c(=O)[nH]c(=O)nc-3n(C[C@H](O)[C@H](O)[C@H](O)CO)c2cc1C`, for which the Potency is > 92 µM (inactive). For `Oc1cccc(O)c1`, the Potency is > 92 µM (inactive). Same read-out and setting: for `Cc1c(O)cccc1C(=O)N[C@@H](CSc1ccccc1)[C@H](O)CN1C[C@H]2CCCC[C@H]2C[C@H]1C(=O)NC(C)(C)C` the value was 25.2 µM (active); for `COc1ccccc1O`, > 92 µM (inactive); for `NCCNCCNCCNCCN`, > 92 µM (inactive).

Take `NCCNCCNCCN`: the Potency was > 92 µM (inactive). `O=C1O[C@H]([C@@H](O)CO)C(O)=C1O`: the Potency is > 92 µM (inactive). For `Cc1cc(CC(=O)O)n(C)c1C(=O)c1ccc(Cl)cc1`, the Potency was > 92 µM (inactive). For `CCCCCCCCCCCCOS(=O)(=O)O`, the Potency is > 92 µM (inactive). Take `CC1(C)[C@@H]2CC[C@@]1(C)C(=O)C2`: the Potency is > 92 µM (inactive). Turning to `NC(=O)N/N=C/c1ccc([N+](=O)[O-])o1`, the Potency is > 92 µM (inactive). On to `Nc1ccc(S(=O)(=O)Nc2nccs2)cc1`, for which the Potency is > 92 µM (inactive). `NC(=O)c1ncn([C@@H]2O[C@H](CO)[C@@H](O)[C@H]2O)n1`: the Potency is > 92 µM (inactive). For `CCCCOC(=O)c1ccc(O)cc1`, the Potency is > 92 µM (inactive). Still for that read-out and setting: as for `CC12CCC(CC1)C(C)(C)O2`, the figure is > 92 µM (inactive); as for `[Cl][In]([Cl])[Cl]`, > 92 µM (inactive); as for `C[C@]12C[C@H](O)[C@H]3[C@@H](CCC4=CC(=O)CC[C@@]43C)[C@@H]1CC[C@@H]2C(=O)CO`, > 92 µM (inactive).

On to `O=C1c2c(O)cccc2Cc2cccc(O)c21`, for which the Potency was > 92 µM (inactive). Take `COC(=O)C1=C(C)NC(C)=C(C(=O)OC)C1c1ccccc1[N+](=O)[O-]`: the Potency is > 92 µM (inactive).
